Compound activity as filed in PubChem BioAssay.
TDP1 cell noCPT: qHTS for Inhibitors of human tyrosyl-DNA phosphodiesterase 1 (TDP1): qHTS in cells in absence of CPT; DT40 Tdp1-/- hTDP1 cells, no CPT, ATP luminescence, 48 h; Potency, µM (series often up to 46.2 µM), for the others: at the top dose activity change, negative = growth inhibition, usual class: inhibitors; hit rate 15% among 420,000; also: potency is read from the fitted curve at half-maximal effect; nearly all actives have a fitted effect of over 55% in size
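Chicken DT40 Tdp1-/- cells complemented with human TDP1, screened without camptothecin (DMSO vehicle only), 400 cells/well. Compounds pin-transferred, cells incubated at 37 °C for at least 48 hr. Growth read as ATP-dependent luminescence (CellTiter-Glo, 30 min at RT).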
HT1080 IDH1KD tx: HT-1080 IDH1 knockdown cell toxicity (counter line) | HT-1080 IDH1 knockdown viability, ATP luminescence, 48 h | Potency, µM (titrated, usually from 46.1 µM), for the others: at the top dose activity, negative = toxicity, usual class: cytotoxic | hit rate 2% among 360,000 | AID 686971;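 also: potency is read from the fitted curve at half-maximal effect; 0% = DMSO wells and -100% = cell-free medium wells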
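Using the IDH1-knockdown HT-1080 line run in the same batch and compound series as the NT line, viability after 48 h at 37 °C was determined by CellTiter-Glo luminescence and expressed as % activity.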
HT1080NT lethal: kills 2HG-producing HT-1080-NT fibrosarcoma cells. Potency, µM (top dose mostly 46.1 µM), without a hit: at the top dose activity, negative = less viability, usual class: cytotoxic. HT-1080-NT fibrosarcoma viability, CellTiter-Glo ATP luminescence, 48 h. hit rate 1.6% among 360,000;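 also: NT is the 2HG producing partner of a matched IDH1 knockdown line; potency is read from the fitted curve at half-maximal effect; 0% = DMSO-treated cells and -100% = media-only wells without cells; nearly all actives have a fitted effect of over 55% in size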
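Viability by CellTiter-Glo luminescence after 48 h compound exposure at 37C of HT-1080-NT cells (750/well, RPMI, 5% FBS). % activity scaled between DMSO wells and medium-only wells, then curve-fitted and categorized by curve class.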
DT40 TDP1 CPT: growth inhibition of DT40 Tdp1-/-;hTDP1 cells with camptothecin (screen for TDP1 inhibitors); chicken DT40 Tdp1-/-;hTDP1 cells + 20 nM CPT, ATP luminescence, 48 h; Potency, µM (top dose mostly 46.2 µM), without a hit: top-dose activity change, negative = growth inhibition, usual class: inhibitors; hit rate 12% among 420,000; also: potency is read from the fitted curve at half-maximal effect; nearly all actives have a fitted effect of over 55% in size
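Cell growth measured by CellTiter-Glo luminescence after a minimum 48 h, 37 C compound exposure with 20 nM CPT in Tdp1-knockout DT40 cells stably expressing hTDP1, seeded 400/well; qHTS titration format.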
IL1B secr inh: inhibitors of inflammasome signaling (IL-1 beta secretion). activity change, % at 57.5 µM. hit rate 4.7% among 360,000. AID 743279. THP-1 LPS/ATP IL-1B secretion, AlphaLISA, 16 h; hits give low values; in the data active = activity change below about -50%; inconclusive = mostly about -30% to -49%
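Secreted IL-1B measured by AlphaLISA bead assay after 16 h compound exposure of THP-1 cells; compounds (final up to 57.5 uM) added 1 h before LPS (250 ng/mL) and ATP (1.25 mM) stimulation; lower signal means less secretion.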
uPA surface inh: inhibitors of cell surface uPA generation; cell surface uPA generation assay, qHTS; Potency, µM (highest dose often 38.3 µM), for the others: top-dose activity change, negative = inhibition, most hits filed as inhibitors; hit rate 0.31% among 330,000; active = well fitted inhibition curve with a large enough effect; inconclusive = small, poorly fitted or top-dose-only effect; inactive = no such curve, though single readings can be large or run the other way; tested in mouse RAW 264.7 cells; also: potency is read from the fitted curve at half-maximal effect; nearly all actives have a fitted effect of over 55% in size
* hit, by the source's call; u = inconclusive; x = no result shown; [ ] = dose if it differs, or a comment. Most compounds without a hit are left out; they make up all but 19% or so of the library. Unless noted, calls follow the shape of the dose curve; as a rule, active = well fitted curve in the direction sought with a large enough effect; inconclusive = small, poorly fitted or top-dose-only effect, or another doubt; inactive = no such curve, though single readings can be large; an effect the other way counts as inactive or inconclusive. Unless noted, % is scaled to controls: 0 for no effect and ±100 for the full control effect.

SMILES	TDP1 cell noCPT	HT1080 IDH1KD tx	HT1080NT lethal	DT40 TDP1 CPT	IL1B secr inh	uPA surface inh
CCN(CC(=O)Nc1ccccc1C(F)(F)F)C(=O)CCOc1ccccc1C	-54%	2%	1%	-36%	10	2%
O=[N+]([O-])c1ccc(Cl)c(S(=O)(=O)N2CCCCCC2)c1	u	7%	6%	3%	11	-26%
C/C=C/C=N/Nc1nc(C)cc(=O)[nH]1	19%	27%	29%	2%	0	5%
CC1(C(=O)NCc2ccccc2)CN(S(C)(=O)=O)CC(=O)N1Cc1cccs1 (configuration not stated)	4%	-2%	15%	-12%	-16	x
Oc1ccc(N=Cc2ccc(-c3cccs3)s2)cc1	u	10µM*	-28%[9.24 µM]	u	14	x
COc1ccc(CCNc2oc(COc3ccccc3Cl)nc2C#N)cc1OC	u	-13%	-1%	u	-21	6%
Cc1ccc(C)c(NC(=O)CN2C(=O)C3CC=CCC3C2=O)c1 (configuration not stated)	-13%	-5%	0%	0%	-17	x
CCN1C(=O)[C@H]2[C@@H](c3ccc(-c4ccc(OC)cc4)cc3)N[C@@](CC(C)C)(C(=O)OC)[C@H]2C1=O	23µM*	-2%	0%	u	-2	0%
Cc1ccccc1C(=O)/C=C1/SCC(=O)N1C	3%	6%	2%	-4%	-29	1%
COc1ccc(CN2CCN(C(=O)C3CCN(C(=O)Nc4ccccc4)CC3)CC2)cc1OC	u	1%	3%	-10%	-3	-1%
CCCCN1CC(COCc2ccccc2)Oc2cccc(F)c2S1(=O)=O (configuration not stated)	u	-4%	-7%	u	18	-15%
COc1ccc(S(=O)(=O)N(CC(=O)NCCSc2ccccn2)c2ccccc2)cc1	u	0%	-17%	u	17	2%
Clc1ccc(OCCOCCOc2cccc3cccnc23)c(Br)c1	u	u	u	23µM*	-3	3%
Cc1cc2ccccn2c1C(=O)c1cccc([N+](=O)[O-])c1	u	u	-16%	u	0	1%
CCC(C)NC(=O)c1c(N)n(/N=C/c2ccccn2)c2nc3ccccc3nc12 (configuration not stated)	21µM*	1%	-9%	21µM*	-83*	x
CSc1ccc(C(=O)C2CCCN(C(=O)c3cc4cc(F)ccc4[nH]3)C2)cc1 (configuration not stated)	18µM*	-22%	-6%	18µM*	-63*	-1%
Cc1cccc(NC(=O)/C=C/c2ccc(Cl)cc2)n1	18µM*	u	-15%	u	-3	-5%
CCOC(=O)CN1C(=O)N(c2ccccc2OC)S(=O)(=O)c2ccccc21	12%	3%	3%	-5%	9	2%
CCOC(=O)c1[nH]c2c(c1C)C(=O)CC(c1ccc(OC)c(OC)c1)C2 (configuration not stated)	-34%	3%	2%	2%	0	0%
CCc1cccc(C)c1NC(=O)c1ccc2c(c1)CCN2S(=O)(=O)CC	12µM*	x	x	u	x	x
c1ccc(-n2c(SCc3nc(-c4cccs4)no3)nnc2-c2ccco2)cc1	u	13%	u	u	-75*	8%
CC1(C)O[C@@H]1COc1c2ccoc2cc2oc(=O)ccc12	18µM*	4%	3%	12µM*	-2	u
CCN1CCN(C(c2ccc(C)cc2)c2sc3nc(-c4ccco4)nn3c2O)CC1 (configuration not stated)	0%	x	x	4%	x	x
Cc1nn(-c2ccc(N3CCCCC3)nn2)c(C)c1CCC(=O)Nc1ccc(F)cc1	-16%	-1%	0%	-12%	-12	-1%
COc1ccc(CNCC(O)(c2ccccc2)c2ccccc2)cc1OC	13µM*	-21%	-11%	-73%	-13	-9%
SMILES	TDP1 cell noCPT	HT1080 IDH1KD tx	HT1080NT lethal	DT40 TDP1 CPT	IL1B secr inh	uPA surface inh
Cc1ccc(C(=O)N/C(=C\c2ccc([N+](=O)[O-])cc2)C(=O)NCCc2ccccc2)cc1	u	11µM*	u	u	10	x
O=C1COc2ccc(C(=O)COC(=O)c3ccc([N+](=O)[O-])cc3Cl)cc2N1	-4%	-4%	-4%	-7%	8	4%
Cc1cc(C)c(S(=O)(=O)c2c(C)cccc2C)c(OCC(C)C)n1	13µM*	-7%	-11%	23µM*	28	5%
COc1ccccc1/C=C/CN1CCCC(CCC(=O)NCc2ccccc2F)C1 (configuration not stated)	21µM*	-20%	u	18µM*	u	-5%
COc1ccc(Oc2ncc3nc(C)c(=O)n(C)c3n2)cc1	-22%	x	x	1%	x	x
COc1ccc(S(=O)(=O)NN(C)c2nc(C(F)(F)F)nc3ccccc23)cc1	u	16µM*	21µM*	u	23	-11%
COc1cc(NC(=O)c2ccc(F)cc2)ccc1NC(=O)c1cc2ccccc2o1	8%	1%	3%	-22%	10	-13%
CCOCCn1c(=NC(=O)c2ccc3c(c2)OCCO3)sc2cc(OCC)ccc21	15µM*	x	x	u	x	x
CCN(CCO)CC1CCCC2CCCCC21 (configuration not stated)	-13%	10%	10%	0%	19	x
CCOC(=O)c1ccc(NC(=S)N(CCN(C)C)Cc2cccs2)cc1	u	u	-58%	16µM*	19	-3%
C[N+](C)(C)CCN(Cc1ccc(Cl)cc1)c1ccccn1	16µM*	-13%	-1%	18µM*	-28	1%
Cn1c(N)c(NC(=S)NC2CCCCC2)c(=O)n(C)c1=O	-12%	21%	18%	1%	-2	1%
